Experiment [1] is described as follows: qHTS assay to test for compound auto fluorescence at 535 nm (green) in HEK293 cells (AID 720680).
Experiment [2] can be described thus: qHTS assay to test for compound auto fluorescence at 460 nm (blue) in HEK293 cell free culture (AID 720681). Note: potency is the fitted concentration of half-maximal effect. The method in brief: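 Test compounds were pinned into cell-free culture medium (DMEM with 10% FBS) and fluorescence was read directly at Ex/Em 405/460 nm. Signals were expressed as fluorescence equivalents of triamterene, with DMSO vehicle as control.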
Background: qHTS replaces the single test concentration by a dilution series.

Experiment [3] can be described thus: qHTS assay to test for compound auto fluorescence at 535 nm (green) in HEK293 cell free culture (AID 720682). The method, boiled down: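 Read-out: 485/535 nm fluorescence intensity, calibrated against fluorescein. Medium only (DMEM + 10% FBS, no cells); test compound or DMSO vehicle added by pintool before plate reading.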
Experiment [4] in a line: qHTS assay to test for compound auto fluorescence at 590 nm (red) in HEK293 cell free culture (AID 720683). The method in brief:
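Tox21 10K library compounds were pinned into cell-free DMEM with 10% FBS and fluorescence was read at excitation 540 nm. Activity is expressed as Rose Bengal sodium equivalency.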

Experiment [5] is described as follows: qHTS assay to test for compound auto fluorescence at 590 nm (red) in HepG2 cell free culture (AID 720684). The method in brief:
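Readout: intrinsic compound fluorescence at 590 nm emission after 540 nm excitation, scaled to Rose Bengal sodium. Matrix was cell-free MEM with 10% FBS; DMSO vehicle wells served as control.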

Experiment [6] can be described thus: qHTS assay to test for compound auto fluorescence at 460 nm (blue) in HepG2 cell free culture (AID 720685). Note: potency is the fitted concentration of half-maximal effect. The method in brief: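 Cell-free plates of MEM plus 10% FBS received 23 nL compound or DMSO vehicle; blue-channel (405/460 nm) intensity scored against triamterene as reference fluorophore.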
Experiment [7] in a line: qHTS assay to test for compound auto fluorescence at 535 nm (green) in HepG2 cell free culture (AID 720686).
The nature of experiment [8]: qHTS assay to test for compound auto fluorescence at 460 nm (blue) in HepG2 cells (AID 720687). Note: potency is the fitted concentration of half-maximal effect. The method in brief:
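Cells (2,000/well in MEM with 10% FBS) attached overnight at 37 C, then were exposed to compound or DMSO for 1 hr at 37 C, 5% CO2. Fluorescence read at Ex/Em 405/460 nm, expressed as triamterene-equivalent signal.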

The target in experiment [9] is Glucocorticoid receptor (Homo sapiens) (UniProt P04150). Put plainly: qHTS assay to identify small molecule agonists of the glucocorticoid receptor (GR) signaling pathway (AID 720691; active = well fitted activation curve with a large enough effect in the signal ratio in the repeat runs, not every such curve was filed as active; inconclusive = weak or mixed curves, or effect the other way; inactive = no such curve, though single readings can be large or run the other way; the % refers to the signal ratio; note: potency is the fitted concentration of half-maximal effect). The note with it: GR-bla HeLa, beta-lactamase reporter ratio, 18 h; activation: at 62.4 µM (top of the series). The method, boiled down:
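HeLa GR-bla reporter line; cells pre-incubated 4 h, compound in DMSO 18 h at 37 C; LiveBLAzer B/G FRET substrate 2 h RT; fluorescence intensity read-out.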

21 molecules from PubChem BioAssay (Tox21) can be followed below.

SMILES strings stand for the structures. A number with no mark means an inactive call. The source made the active and inactive calls. Unless noted, calls come from the whole dose curve; as a rule, active = well fitted curve in the direction sought with a large enough effect in the repeat runs; inconclusive = weak or mixed curves; inactive = flat fitted curve, though single readings scatter.
% is set by controls: 0 for no effect and ±100 for the full control effect; tags give direction and shape of the fitted curve or compound fluorescence and quenching.

Sequence of Glucocorticoid receptor (Homo sapiens) (P04150 whole entry, looked up): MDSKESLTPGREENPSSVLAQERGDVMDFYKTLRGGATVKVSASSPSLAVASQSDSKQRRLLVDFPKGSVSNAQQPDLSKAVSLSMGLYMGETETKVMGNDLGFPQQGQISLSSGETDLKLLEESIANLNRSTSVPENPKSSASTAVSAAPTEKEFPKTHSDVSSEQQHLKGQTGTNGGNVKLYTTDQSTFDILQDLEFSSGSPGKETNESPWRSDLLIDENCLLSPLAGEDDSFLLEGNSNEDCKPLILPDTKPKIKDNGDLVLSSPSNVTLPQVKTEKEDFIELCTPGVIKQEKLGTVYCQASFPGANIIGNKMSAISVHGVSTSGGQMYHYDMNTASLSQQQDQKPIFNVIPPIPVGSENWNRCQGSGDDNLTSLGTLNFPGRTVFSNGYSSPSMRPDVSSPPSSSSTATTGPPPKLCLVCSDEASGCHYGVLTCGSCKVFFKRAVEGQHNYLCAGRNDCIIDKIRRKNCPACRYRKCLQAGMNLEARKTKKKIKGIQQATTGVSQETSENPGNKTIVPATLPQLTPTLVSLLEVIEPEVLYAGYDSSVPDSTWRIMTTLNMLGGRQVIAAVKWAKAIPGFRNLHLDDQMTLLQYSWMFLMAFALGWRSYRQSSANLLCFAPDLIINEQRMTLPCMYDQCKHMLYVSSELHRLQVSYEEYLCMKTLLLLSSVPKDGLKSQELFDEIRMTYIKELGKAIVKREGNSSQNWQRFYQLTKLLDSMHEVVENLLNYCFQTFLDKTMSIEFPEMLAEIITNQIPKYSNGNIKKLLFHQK

On to `CCCCCCOC(=O)c1ccc(O)cc1`, for which the call in experiment [1] and in [3] was inactive. The Potency result in [2], in experiment [4], in experiment [5], in [6], in [7] and in [8] was “inactive” throughout. In addition, the Potency entry in [9] is “inactive”.
As for `O=C(Nc1cccc(Cl)c1)OCC#CCCl`, the molecule was classed as inactive in experiment [1] and in experiment [3]. Moreover, the Potency result in experiment [2], in experiment [4], in experiment [5], in [6], in [7] and in experiment [8] was “inactive” throughout.
`O=c1[nH]sc2ccccc12`: the outcome in experiment [1] and in experiment [3] was inactive. Also, the Potency entry in experiment [2], in experiment [4], in experiment [5], in experiment [6], in [7] and in [8] was “inactive” throughout.
In the case of `CCN(CC)CCCC(C)Nc1c2ccc(Cl)cc2nc2ccc(OC)cc12` (stereo not given), the result in experiment [1] and in [3] was inactive. For the same molecule, the Potency in [2] is 17.8 µM (active); in experiment [6] it was 15.8 µM [fluorescent] (active); in experiment [8], 15.8 µM [fluorescent] (active). The Potency entry in [4], in [5] and in [7] was “inactive” in each case.
Regarding `CC1=C(/C=C/C(C)=C/C=C/C(C)=C/C=O)C(C)(C)CCC1`, the molecule was called inactive in experiment [1] and in experiment [3]. The Potency result in experiment [2], in [4], in experiment [5], in experiment [6], in experiment [7] and in [8] was “inactive” in each case.
With `O=C(OCC1CO1)C1CCCCC1C(=O)OCC1CO1` (stereo not given), the outcome in [1] and in experiment [3] was inactive. In addition, the Potency result in experiment [2], in experiment [4], in experiment [5], in [6], in experiment [7] and in experiment [8] was “inactive” each time. Also, the Potency result in experiment [9] is “inactive”.
As to `Fc1ccc(C(c2ccc(F)cc2)N2CCN(C/C=C/c3ccccc3)CC2)cc1`, the molecule was called inactive in experiment [1] and in experiment [3]. For the same molecule, the Potency entry in experiment [2], in experiment [4], in [5], in [6], in experiment [7] and in experiment [8] was “inactive” throughout. Also, in [9], the Potency entry is “inactive”.
`CCC(Cl)C(Cl)C(Cl)CC(Cl)C(Cl)C(C)Cl` (stereo not given): the molecule was classed as inactive in experiment [1] and in [3]. Moreover, the Potency result in [2], in experiment [4], in [5], in experiment [6], in experiment [7] and in experiment [8] was “inactive” each time. For the same molecule, the Potency result in [9] was “inactive”.
As to `COc1cccc(N)c1`, the molecule was classed as inactive in [1] and in experiment [3]. Further, the Potency entry in experiment [2], in experiment [4], in experiment [5], in [6], in experiment [7] and in [8] was “inactive” in each case. Further, in experiment [9], the Potency entry was “inactive”.
With `CC(C)(C)NC(=O)[C@@H]1C[C@@H]2CCCC[C@@H]2CN1C[C@@H](O)[C@H](Cc1ccccc1)NC(=O)[C@H](CC(N)=O)NC(=O)c1ccc2ccccc2n1`, the molecule was called inactive in experiment [1] and in experiment [3]. For the same molecule, the Potency entry in experiment [2], in experiment [4], in experiment [5], in experiment [6], in [7] and in experiment [8] was “inactive” throughout.
Regarding `CCC1OCC(COc2ccc(Oc3ccccc3)cc2)O1` (stereo not given), the outcome in [1] and in experiment [3] was inactive. Also, the Potency result in [2], in experiment [4], in [5], in experiment [6], in experiment [7] and in experiment [8] was “inactive” each time. Moreover, the Potency result in experiment [9] was “inactive”.
Consider `NC(=O)CC[C@@H]1NC(=O)[C@H](Cc2ccccc2)NC(=O)[C@H](Cc2ccc(O)cc2)NC(=O)CCSSC[C@@H](C(=O)N2CCC[C@H]2C(=O)N[C@@H](CCCN=C(N)N)C(=O)NCC(N)=O)NC(=O)[C@H](CC(N)=O)NC1=O`, for which the molecule was classed as inactive in [1] and in [3]. Moreover, the Potency entry in experiment [2], in [4], in experiment [5], in [6], in [7] and in experiment [8] was “inactive” each time.
For the molecule `OCc1c[nH]c2ccccc12`, the outcome in [1] and in experiment [3] was inactive. In addition, the Potency entry in experiment [2], in experiment [4], in experiment [5], in experiment [6], in experiment [7] and in experiment [8] was “inactive” in each case.
In the case of `O=C(Nc1ccc(Oc2ccc(Cl)cc2)c(Cl)c1)c1cc(I)cc(I)c1O`, the molecule was classed as inactive in experiment [1] and in experiment [3]. Further, the Potency entry in [2], in experiment [4], in [5], in [6], in experiment [7] and in [8] was “inactive” in each case.
For the molecule `Clc1ccc2n[nH]nc2c1`, the molecule was classed as inactive in experiment [1] and in experiment [3]. The Potency result in experiment [2], in experiment [4], in experiment [5], in [6], in [7] and in experiment [8] was “inactive” throughout. The Potency result in experiment [9] was “inactive”.
With `OCCCCCCCCCCCCBr`, the result in experiment [1] and in [3] was inactive. The Potency entry in experiment [2], in experiment [4], in experiment [5], in [6], in [7] and in experiment [8] was “inactive” in each case. Besides, in experiment [9], the Potency result is “inactive”.
As to `Cc1onc(-c2ccccc2Cl)c1C(=O)N[C@@H]1C(=O)N2[C@@H]1SC(C)(C)[C@@H]2C(=O)O`, the fluorescence, % of fluorescein in experiment [1] is 0.0884% [at 18.6 µM]. The fluorescence, % of fluorescent control in experiment [2] was 0.0563% [at 18.6 µM]; in experiment [4], 0.401% [at 18.6 µM]; in experiment [6], 0.0226% [at 18.6 µM]; in [8], 0.0164% [at 18.6 µM]. In addition, the activity change in [3] is 0.0013% [at 18.6 µM]. Further, the fluorescence, % of Rose Bengal in experiment [5] was -0.203% [at 18.6 µM]. In addition, the fluorescence, % of fluorescein control in experiment [7] is 0.101% [at 18.6 µM]. Further, in experiment [9], the Potency result was “inactive”.
For `NC(=O)NS(=O)(=O)c1ccc(N)cc1`, the molecule was called inactive in experiment [1] and in experiment [3]. Further, the Potency entry in experiment [2], in experiment [4], in experiment [5], in experiment [6], in experiment [7] and in experiment [8] was “inactive” throughout. The Potency result in [9] is “inactive”.
`C[C@]12CCC(=O)C=C1CC[C@@H]1[C@@H]2[C@@H](O)C[C@@]2(C)[C@H]1CC[C@]2(O)C(=O)COC(=O)CCC(=O)O`: the outcome in experiment [1] and in experiment [3] was inactive. Moreover, the Potency result in experiment [2], in experiment [4], in experiment [5], in experiment [6], in [7] and in [8] was “inactive” each time. The Potency in experiment [9] is 0.848 µM [inconclusive] (active).
Turning to `[O-][n+]1ccccc1SSc1cccc[n+]1[O-]`, the molecule was called inactive in experiment [1] and in experiment [3]. In addition, the Potency entry in experiment [2], in [4], in experiment [5], in [6], in [7] and in experiment [8] was “inactive” throughout.
With `Cc1cc(CCN2CCN(c3nsc4ccccc34)CC2)cc2c1NC(=O)CC2(C)C`, the result in experiment [1] and in experiment [3] was inactive. Further, the Potency entry in experiment [2], in experiment [4], in [5], in experiment [6], in [7] and in [8] was “inactive” throughout. For the same molecule, the Potency entry in experiment [9] is “inactive”.
